# In all, about 410,000 compounds went through this assay and about 2,000 (0.49%) were called active. Where a call stands in place of a potency, no number is given. Not shown: some 8% with an inconclusive outcome. Calls come from the whole dose curve; tested in HEK293 reporter line. The full list was thinned out, with actives kept by preference.
# Assay: qHTS Assay for Foot and Mouth Disease Virus Antivirals: Primary Screen against the MLPCN compound library; note: nearly all actives have a fitted effect of over 55% in size
# Conditions: FMDV antiviral cell-based qHTS; series mostly up to 57.9 µM
# Potency is the fitted concentration of half-maximal effect.
row,Structure (SMILES),Potency
1,c1ccc(C(=NNc2nc3ccccc3s2)c2ccccn2)cc1,inactive
2,COCCn1c(C)cc(C(=O)COC(=O)c2ccc[nH]c2=O)c1C,inactive
3,O=P(c1ccccc1)(c1ccccc1)c1nc(-c2ccccc2)oc1NCc1ccccc1,inactive
4,CN(C)c1ccc(C(=O)N2CCCC(CCC(=O)N3CCN(c4ccccn4)CC3)C2)cc1 (stereo not drawn),inactive
5,Cc1ccc(OCCSc2nc3ccc(NC(=O)c4ccc(F)cc4)cc3s2)cc1,inactive
6,O=C(CN1CCN(c2ccccn2)CC1)Nc1cccc(C(F)(F)F)c1,inactive
7,COC(=O)c1c(C)oc(C)c1S(=O)(=O)NCC1CC1,inactive
8,O=C(Nc1cccc(Cl)c1N1CCOCC1)c1cc([N+](=O)[O-])ccc1N1CCOCC1,inactive
9,O=C(N/N=C/c1cccs1)C(O)c1ccccc1 (stereo not drawn),inactive
10,CN1/C(=C\C(=O)COC(=O)CNC(=O)c2ccc3ccccc3c2)C(C)(C)c2ccccc21,inactive
11,COc1ccccc1OCCNC(=O)c1cc(C2CC2)nc2c1cnn2C(C)C,inactive
12,CCOC(=O)Cc1csc(NC(=O)COc2ccc(OC)cc2)n1,inactive
13,COc1ccc(CCNC(=O)CSc2nnc(-c3ccccc3)c3ccccc23)cc1OC,inactive
14,CCOc1ccc(NC(=O)N(Cc2ccc(CC)cc2)Cc2cn[nH]c2-c2ccc(OC)cc2)cc1,inactive
15,COc1cc(NS(=O)(=O)c2cc(Br)cc3c2N(C(=O)C2CC2)CC3)cc(OC)c1,12.6 µM (active)
16,O=C1/C(=C\c2ccccc2)C[C@@]2(O)[C@H]3Cc4ccc(O)c5c4[C@@]2(CCN3CC2CC2)[C@H]1O5,10 µM (active)
17,Cc1ccc(S(=O)(=O)Nc2c(C)cc([N+](=O)[O-])cc2C)cc1,inactive
18,C[C@H](CO)N1C[C@H](C)[C@@H](CN(C)C(=O)NC2CCCCC2)Oc2c(NS(=O)(=O)c3cccs3)cccc2C1=O,inactive
19,Cn1c(SCC(=O)NCC2CCCO2)nnc1-c1c[nH]c2ccccc12 (stereo not drawn),inactive
20,COc1ccc2oc(=O)c(C(=O)NCCc3c(C)[nH]c4ccc(C)cc34)cc2c1,inactive
21,c1ccc2sc(NN=C3CCCCCC3)nc2c1,15.8 µM (active)

row,Structure (SMILES),Potency
1,Cc1ccc(CSCC(=O)N(C)CC(=O)Nc2c(Cl)cccc2Cl)cc1,inactive
2,COc1ccc(NC(=O)c2c(NC(=O)c3ccc(Br)cc3)sc3c2CCCC3)cc1,inactive
3,COc1ccc(N=Nc2ccc3ccccc3c2)c(O)c1,22.4 µM (active)
4,COc1cc2c(cc1NC(=O)c1cc(-c3ccncc3)nc3ccccc13)oc1ccccc12,inactive
5,COc1ccc(C=NNc2nc3ccccc3s2)cc1,15.8 µM (active)
6,CCOC(=O)C1=C(C)Nc2ccccc2N=C1NC(=O)c1oc2ccccc2c1COC,inactive
7,O=S(=O)(c1ccc(Cl)cc1)c1nnn2c1nc(NC1CCCCC1)c1sccc12,inactive
8,CCc1cc(C(=O)N2CCCC(C(=O)c3ccc(Cl)cc3)C2)no1 (stereo not drawn),inactive
9,COc1cccc(N2CCN(C(=O)c3ccc4c(Cl)c5c(nc4c3)CCCC5)CC2)c1,inactive
10,CC1CN(S(=O)(=O)c2ccc(C(=O)Nc3ccccc3F)cc2)CC(C)O1 (stereo not drawn),inactive
11,Cc1nn2c3c(cnc2c1-c1ccc(F)cc1)C(=O)CC(c1ccccc1)C3 (stereo not drawn),inactive
12,CCOc1ccc(NC(=O)CN2C(=O)CCSc3ccc(S(=O)(=O)N4CCCC4)cc32)cc1,inactive
13,CCn1c(=O)c(C(=O)NCc2ccc(OC)c(OC)c2)c(O)c2ccccc21,inactive
14,COc1ccc(C[C@H]2CN3C(=NC[C@@H]3Cc3ccc(O)cc3)N2C[C@H](C)NC(=O)CCC2CCCCC2)cc1,inactive
15,O=C(Nc1cccc(N2C(=O)C3CCCCC3C2=O)c1)c1ccccc1 (stereo not drawn),14.1 µM (active)
16,C=CCn1c(SCc2nc3c(c(=O)[nH]c(=O)n3CCCC)n2CCC)nnc1-c1ccccc1,inactive
17,CCOC(=O)c1sc2nc(CC(=O)OC)nc(N3CCN(c4ccc(OC)cc4)CC3)c2c1C,inactive
18,O=C(Nc1ccc(F)cc1F)c1ccc2c(c1)[nH]c(=O)n2Cc1ccc(F)cc1,inactive
19,O=C(CCCc1nc(-c2ccc(Cl)cc2)no1)NC1CCCC1,inactive
20,O=C(CN1CCN(S(=O)(=O)c2ccc(Cl)cc2)CC1)Nc1ccc2c(c1)OCCO2,inactive
21,CCc1ccc(C(=O)C[n+]2cccc3cc(OC)ccc32)cc1,8.91 µM (active)

row,Structure (SMILES),Potency
1,O=C(/C=C/Nc1ccc(F)cc1F)c1ccco1,10 µM (active)
2,Cc1ccccc1C(=O)N(Cc1nc(-c2ccc(Cl)cc2)no1)C(C)C,inactive
3,Cc1nnsc1C(=O)N/N=C/c1ccc2ccccc2c1O,inactive
4,COc1ccc(C(=O)Nc2nc3ccccc3s2)c(OC)c1,inactive
5,O=C(CCS(=O)(=O)c1ccc(Br)cc1)N1CCN(c2ccccc2F)CC1,inactive
6,Cc1nc(NC(=O)c2cc3ccccc3o2)sc1C,17.8 µM (active)
7,CCOC(=O)c1ccccc1NC(=O)CN1CCC(n2nnc3cc(C(F)(F)F)ccc32)CC1,inactive
8,Cc1ncsc1CCC(=O)N1CCCC(c2nc(-c3ccncc3)ncc2-c2ccccc2)C1 (stereo not drawn),inactive
9,CSCCC(c1nnnn1C1CCCCC1)N1CCC(n2c(=O)[nH]c3ccccc32)CC1 (stereo not drawn),inactive
10,CCOc1ccc(Nc2c3c(nc4nncn24)CCC3)cc1,inactive
11,CCCCN1C[C@H](CSC)[C@@H](CC(=O)NC)C1=O,inactive
12,CCOC(=O)c1sc(NC(=O)c2ccc(S(=O)(=O)N3CCCCC3)cc2)nc1-c1ccccc1,inactive
13,COc1ccccc1N/C=C/c1onc(C)c1[N+](=O)[O-],12.6 µM (active)
14,O=C(c1ccc2c(c1)N(Cc1ccccc1F)C(=O)c1ccccc1S2=O)N1CCN(c2ccccc2)CC1 (stereo not drawn),inactive
15,COc1ccc(-c2cnc(SCC(=O)Nc3ccc4c(c3)OCO4)n2Cc2ccco2)cc1,inactive
16,CCCNS(=O)(=O)c1cc(Br)cc2c1N(C(=O)CC)CC2,inactive
17,O=C(/C=C\Nc1ccccn1)c1ccccc1,10 µM (active)
18,COc1cc(CNCc2ccccn2)ccc1OCc1ccccc1Cl,inactive
19,Cc1ccc2c(CC(=O)N3CCN(S(=O)(=O)c4cccs4)CC3)coc2c1,inactive
20,Cc1ccc(/C=C2/C(=N)N3N=C(CC(=O)N4CCCC4)SC3=NC2=O)o1,inactive
21,Cc1ccc(-c2nc(CS(=O)CC(=O)N3CCN(c4ccc(F)cc4)CC3)c(C)o2)cc1 (stereo not drawn),inactive
